Measurements from ChEMBL document CHEMBL4513154, “CO-ADD screening of Jain University (India) compounds”.
Measured potencies and affinities stand elsewhere.

Each compound was assayed on Staphylococcus aureus. Conditions: Concentration 32 ug.mL-1; ASSAY_TEST Inhibition of Bacterial Growth; detection method Absorption (OD600); MEDIA CAMHB; plate type 384well; NBS; CORNING #3640; time 18 hr.

| Compound | Inhibition [%] |
| --- | --- |
| Clc1ccc(Cn2c(-c3cscn3)nc3ccccc32)cn1 | 3.88 |
| Clc1ccc(Cn2c(-c3cscn3)nc3c(Cl)cccc32)cn1 | -6.34 |
| Clc1ccc2c(c1)nc(-c1cscn1)n2Cc1ccc(Cl)nc1 | -10.99 |

The compounds below were run on Escherichia coli. Conditions: Concentration 32 ug.mL-1; ASSAY_TEST Inhibition of Bacterial Growth; detection method Absorption (OD600); MEDIA CAMHB; plate type 384well; NBS; CORNING #3640; time 18 hr.

| Compound | Inhibition [%] |
| --- | --- |
| Clc1ccc(Cn2c(-c3cscn3)nc3ccccc32)cn1 | -1.48 |
| Clc1ccc(Cn2c(-c3cscn3)nc3c(Cl)cccc32)cn1 | -8.9 |
| Clc1ccc2c(c1)nc(-c1cscn1)n2Cc1ccc(Cl)nc1 | -7.54 |
